Assay results reported in PubChem BioAssay AID1259374 (The Scripps Research Institute Molecular Screening Center, 2018).
About 5,900 (0.91%) of roughly 650,000 compounds were called active. No stated cut-off is given here; in the data, active means inhibition above about 50%; inactive means the rest. Many of the other results were omitted from the sample, so actives are more common in it than they were.

Molecular target: Microphthalmia-associated transcription factor (Homo sapiens) (UniProt O75030)
Sequence (O75030 whole entry, looked up): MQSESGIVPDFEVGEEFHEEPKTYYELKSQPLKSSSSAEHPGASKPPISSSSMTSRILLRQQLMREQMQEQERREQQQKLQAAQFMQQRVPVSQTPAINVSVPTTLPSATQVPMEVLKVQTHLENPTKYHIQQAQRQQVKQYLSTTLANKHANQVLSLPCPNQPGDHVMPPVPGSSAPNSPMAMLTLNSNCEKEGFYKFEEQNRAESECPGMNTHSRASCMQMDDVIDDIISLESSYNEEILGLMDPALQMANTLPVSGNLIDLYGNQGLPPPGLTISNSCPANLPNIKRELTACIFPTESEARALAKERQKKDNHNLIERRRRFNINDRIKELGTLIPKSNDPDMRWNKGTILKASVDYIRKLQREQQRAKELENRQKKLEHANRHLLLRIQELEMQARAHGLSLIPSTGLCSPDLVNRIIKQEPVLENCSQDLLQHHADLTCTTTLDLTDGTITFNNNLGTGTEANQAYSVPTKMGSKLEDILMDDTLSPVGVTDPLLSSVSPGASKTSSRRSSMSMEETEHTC
Assay: MITF inhibitors, primary screen, biochemical, AlphaScreen, human (AID 1259374);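 further: 0% = vehicle wells with protein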
Conditions: AlphaScreen MITF homodimerization, bead proximity signal; at 2.6 µM; active compounds read high

Row | Structure (SMILES) | inhibition
1 | O=C(CNCc1cccnc1)Nc1ccc(C(=O)N2CCCCC2)cc1 | 93.3% (active)
2 | Cc1ccc(NC(=O)CC[C@H]2CN(Cc3ccncc3)CC[C@H]2N2CCOCC2)cc1 | -7.04% (inactive)
3 | O=S(=O)(c1ccc(F)cc1)N1CCN(Cc2ccccc2F)CC1 | 3% (inactive)
4 | Nc1c(C(=O)Nc2ccccc2)nnn1Cc1ccc(F)cc1 | 3.54% (inactive)
5 | COC(=O)CSc1nc(C2CC2)nc2ccccc12 | 72.1% (active)
6 | CC(C)N1CCN(C(=O)CC2(c3ccccc3)CC(=O)N(CCc3ccccn3)C2=O)CC1 (stereo unspecified) | 18.7% (inactive)
7 | c1ccc(C(Sc2nnc(COc3ccc(C4CCCCC4)cc3)n2-c2ccccc2)c2ccccc2)cc1 | 15.4% (inactive)
8 | Cc1cc(N2CCOCC2)ccc1/C=C1\C(=O)NC(=S)N(c2ccccc2)C1=O | -14.9% (inactive)
9 | CN(C(=O)c1ccccc1)c1cccc(N)c1 | -4.8% (inactive)
10 | CC1=C(C#N)C(=O)NC(=O)/C1=C\c1ccc(-c2ccc(Cl)c(C(=O)O)c2)o1 | 77.7% (active)
11 | CCOC(=O)c1c(NC(=O)COc2ccc(C)cc2Br)sc2c1CCC(C)C2 (stereo unspecified) | 14.2% (inactive)
12 | COC(=O)C1=C(O)/C(=C\c2ccccc2C(F)(F)F)N=C1C | 1.73% (inactive)
13 | CCOC(=O)c1[nH]c(COC(C)=O)c(CCC(=O)OC)c1C | -19.8% (inactive)
14 | COc1cccc(CN2CCOCC2)c1OC | -5.85% (inactive)
15 | COc1ccc(S(=O)(=O)N2CCN(Cc3ccccc3Cl)CC2)cc1 | 8.12% (inactive)
16 | O=C(NCc1ccccc1)N1CCN(c2ccc(-c3ccncc3)nn2)CC1 | -7.08% (inactive)
17 | COc1ccc(NC(=O)C2(N(C)C(=O)Cn3nnnc3N)CCCCC2)cc1 | 5.13% (inactive)
18 | Cc1ccc(NC(=O)c2ccc(NC(N)=O)cc2)cc1 | -11% (inactive)
19 | COc1cc(CN2CCN(c3nccn3C)CC2)cc(OC)c1 | 8.7% (inactive)
20 | CCCCC(=O)NC(c1ccc(OC)cc1)c1cc([N+](=O)[O-])c2cccnc2c1O (stereo unspecified) | 18.8% (inactive)
21 | O=C(O)c1ccc(/C=N/Nc2ccc3ccccc3n2)cc1 | 10.5% (inactive)

Row | Structure (SMILES) | inhibition
22 | CCn1c(=O)c2ccccc2n2c(SCC(=O)Nc3nccs3)nnc12 | 0.8% (inactive)
23 | COc1cccc(/C=N\NC(=O)CN2CCN(C)CC2)c1 | -8.3% (inactive)
24 | O=C(Nc1ccc(C(=O)N2CCCCC2)cc1)c1cccc(I)c1 | -4.21% (inactive)
25 | Cc1cc(NC(=O)CNCCCN(C)C)no1 | 64.8% (active)
26 | Cc1cc(NC(=O)CCC(=O)N(CC(=O)NC2CCCC2)c2ccc(F)cc2)no1 | -6.06% (inactive)
27 | CC1CN(CCOc2ccc(Cl)c3ccccc23)CC(C)O1 (stereo unspecified) | 27.1% (inactive)
28 | CN(Cc1ccccc1)C(=O)CCC1CCN(C(=O)CCc2ccccn2)CC1 | -1.89% (inactive)
29 | Cc1ccc(NC(=O)C(C)C2Sc3ccccc3NC2=O)c(C)c1 (stereo unspecified) | 9.32% (inactive)
30 | CC(NC(=O)Cn1c(C2CC2)nc2ccccc21)C1CC2CCC1C2 (stereo unspecified) | 5% (inactive)
31 | COc1ccc(Cc2nnc(N/N=C/c3ccccc3O)[nH]c2=O)cc1OC | 112% (active)
32 | O=C(NCCO)/C(=C/c1ccco1)NC(=O)c1ccccc1 | 13.5% (inactive)
33 | O=C(Nc1ccc2c(c1)OCO2)C(c1ccccc1)N1CCC(Cc2ccccc2)CC1 (stereo unspecified) | -8.34% (inactive)
34 | CCOc1ccc(CN2CCN(Cc3cc(OC)ccc3O)CC2)cc1 | 20.6% (inactive)
35 | Cc1ccccc1NC(=O)NCCOc1cc(N2CCCC2)ncn1 | 63.9% (active)
36 | C/C(=N\N=C1\NC(=O)CC(C(=O)Nc2cccc(C(=O)O)c2)S1)c1ccccc1 (stereo unspecified) | 7.7% (inactive)
37 | O=C(Nc1ccc(C(=O)O)c(C(=O)O)c1)c1cccc(N2C(=O)c3ccc([N+](=O)[O-])cc3C2=O)c1 (tested in a mixture with another compound) | 11.7% (inactive)
38 | COc1ccc(C(=O)COC(=O)c2c3c(nc4ccccc24)CCCC3)cc1OC | 0.37% (inactive)
39 | O=C(Cn1cncn1)NCCCOc1cccc(CN2CCCCCCC2)c1 | -3.47% (inactive)
40 | Cc1ccc(-c2c(C(=O)O)nnn2-c2nonc2N)cc1 | 3.35% (inactive)
41 | CCOC(=O)COc1cccc2c1CCN(Cc1ccccc1)C2=O | -3.19% (inactive)
42 | c1cc2c(cc1CN1CCN(C3CCCCC3)CC1)OCO2 | 60.9% (active)

Row | Structure (SMILES) | inhibition
43 | CCCCN1C(=O)c2cccc3c(C(C)=O)ccc(c23)C1=O | 7.62% (inactive)
44 | COC(=O)c1cccc(NC(=O)c2ccccc2NS(=O)(=O)c2ccc(C)cc2)c1C | -6.07% (inactive)
45 | CCOc1ccc(CN2CCCC(C(=O)N(C)Cc3ccccc3)C2)cc1 (stereo unspecified) | 45.6% (inactive)
46 | CCCN(CCC)C(=O)C(Cc1ccccc1)N1C(=O)C2C3C=CC(C3)C2C1=O (stereo unspecified) | -7.73% (inactive)
47 | O=C1CCN(Cc2cccnc2)CCN1Cc1c(F)cc(F)cc1F | 10.8% (inactive)
48 | COc1ccc(Br)cc1CN1CCN(C(=O)c2cccnc2)CC1 | 88.2% (active)
49 | Cn1cnnc1SCC(=O)N1CCN(c2ccccc2)CC1 | 1.28% (inactive)
50 | COc1ccc(Cn2c(CCC(=O)Nc3cccc(SC)c3)nc3cccnc32)cc1 | -3.6% (inactive)
51 | CC(C)C(=O)Nc1ccc(CN2CCOCC2)cc1 | 1.55% (inactive)
52 | CN(C)CCNC(=O)c1ccc(-c2cnc3c(NCc4ccc(F)cc4)nccn23)cc1 | -23.3% (inactive)
53 | Cc1ccccc1-n1c(SCC(=O)Nc2ccc(C(N)=O)cc2)nnc1-c1ccncc1 | 24.8% (inactive)
54 | Cc1ccccc1NC(=O)C(=O)N1CCCCC1 | -9.16% (inactive)
55 | CCC(C)NCCOCCOc1c(OC)cccc1OC (stereo unspecified) | 17.3% (inactive)
56 | O=C(Nc1ccc(-c2cn3ccccc3n2)cc1)c1ccc(Br)o1 | 11.4% (inactive)
57 | CCN(CC)CC(=O)Nc1c2c(nc3ccccc13)N(c1cccc(C)c1)CC2 | 65.6% (active)
58 | CCOC(=O)c1sc(NC(=O)c2ccc(S(=O)(=O)N3CCc4ccccc43)cc2)nc1-c1ccccc1 | 15.2% (inactive)
59 | COc1ccc2c(c1)CC(C(=O)Nc1ccc(-c3cn[nH]c3)cc1O[C@H]1CCOC1)CO2 (stereo partly specified) | 16.3% (inactive)
60 | COc1cccc(OC)c1C(=O)N1CCN(Cc2ccccc2F)CC1 | 55.7% (active)
61 | CCOC(=O)c1sc(NC(=O)C(C)Sc2nnc(CNC(=O)c3ccc(Cl)cc3Cl)n2C)c(C(=O)OCC)c1C (stereo unspecified) | -5.12% (inactive)
